Reference: PubChem BioAssay (NCATS)
Results filed as inconclusive are left out. A call without a number means that no potency is given here. Calls of active or inactive are those of the source. Calls follow the shape of the dose curve; as a rule, active = well fitted curve in the direction sought with a large enough effect; inconclusive = small, poorly fitted or top-dose-only effect, or another doubt; inactive = no such curve, though single readings can be large; an effect the other way counts as inactive or inconclusive.

The compounds below were run on Zika virus NS2B-NS3 protease (assay: Primary screen GU AMC qHTS for Zika virus inhibitors (AID 1347154; also: nearly all actives have a fitted effect of over 70% in size)). Conditions: Zika NS2B-NS3 unlinked protease, AMC fluorogenic substrate; series mostly up to 54.1 µM.
Outline: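 Unlinked Zika NS2B hydrophilic domain/NS3 protease domain noncovalent complex (25 nM final) in 10 mM Tris-HCl pH 8.0, 0.01% Tween 20, with AMC peptide substrate. Fluorescence (ex 340, em 450 nm) change over 15 min, room temperature; percent inhibition fitted to 4-parameter Hill equation.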

**Q.** `CC(C)C1CCC(C(=O)N[C@H](Cc2ccccc2)C(=O)O)CC1` (some centres undefined) was tested. Which Potency did it give?
**A.** inactive

**Q.** With `CC1(C)[C@H](C(=O)O)N2C(=O)C[C@H]2S1(=O)=O` as the compound, how does the Potency read?
**A.** inactive

**Q.** How did the Potency turn out when `NCCCC(O)(P(=O)(O)O)P(=O)(O)O` was run?
**A.** inactive

**Q.** How did the Potency turn out when `CC[C@H](C)C(=O)O[C@H]1C[C@@H](C)C=C2C=C[C@H](C)[C@H](CC[C@@H]3C[C@@H](O)CC(=O)O3)[C@H]21` was run?
**A.** inactive

**Q.** With `CN(C)CCc1c[nH]c2ccc(C[C@H]3COC(=O)N3)cc12` as the compound, how does the Potency read?
**A.** inactive

**Q.** With `Cc1noc(NS(=O)(=O)c2ccc(N)cc2)c1C` as the compound, how does the Potency read?
**A.** inactive

**Q.** `Cc1oc(=O)oc1CN1CCN(c2cc3c(cc2F)c(=O)c(C(=O)O)c2n3C(C)S2)CC1` (centres undefined) was tested. Which Potency did it give?
**A.** inactive

**Q.** `COc1cc(NS(=O)(=O)c2ccc(N)cc2)nc(OC)n1` was tested. Which Potency did it give?
**A.** inactive

**Q.** With `Cc1onc(-c2ccccc2Cl)c1C(=O)N[C@@H]1C(=O)N2[C@@H]1SC(C)(C)[C@@H]2C(=O)O` as the compound, how does the Potency read?
**A.** inactive

**Q.** `CCN[C@H]1C[C@H](C)S(=O)(=O)c2sc(S(N)(=O)=O)cc21` was tested. Which Potency did it give?
**A.** inactive

**Q.** `CN1CCN(c2c(F)cc3c(=O)c(C(=O)O)cn4c3c2OCN4C)CC1` was tested. Which Potency did it give?
**A.** inactive

**Q.** Which Potency does the source give for `NC(N)=NC(N)=NCCc1ccccc1` here?
**A.** inactive

**Q.** With `Cc1nnc(C(=O)NC(C)(C)c2nc(C(=O)NCc3ccc(F)cc3)c(O)c(=O)n2C)o1` as the compound, how does the Potency read?
**A.** inactive

**Q.** With `Cc1ncc([N+](=O)[O-])n1CCO` as the compound, how does the Potency read?
**A.** inactive

**Q.** With `CC1=CC(=O)c2ccccc2C1=O` as the compound, how does the Potency read?
**A.** inactive

**Q.** With `NS(=O)(=O)c1cc2c(cc1Cl)NC(C(Cl)Cl)NS2(=O)=O` (centres undefined) as the compound, how does the Potency read?
**A.** inactive

**Q.** How did the Potency turn out when `CCOC(=O)c1ccc(OC(=O)CCCCCN=C(N)N)cc1` was run?
**A.** inactive

**Q.** For `Clc1ccccc1CN1CCc2sccc2C1`, which Potency is on record?
**A.** inactive

**Q.** `CC(=O)CC(c1ccccc1)c1c(O)c2ccccc2oc1=O` (centres undefined) was tested. Which Potency did it give?
**A.** inactive

**Q.** How did the Potency turn out when `CCN(C)C(=O)Oc1cccc([C@H](C)N(C)C)c1` was run?
**A.** inactive

**Q.** Which Potency does the source give for `CCn1cc(C(=O)O)c(=O)c2cc(F)c(N3CCN(C)CC3)cc21` here?
**A.** inactive

**Q.** How did the Potency turn out when `CCOC(=O)[C@H](CCc1ccccc1)N[C@H]1CCc2ccccc2N(CC(=O)O)C1=O` was run?
**A.** inactive

**Q.** Which Potency does the source give for `CCCc1cc(C(N)=S)ccn1` here?
**A.** inactive

**Q.** With `CCCCc1oc2ccc(NS(C)(=O)=O)cc2c1C(=O)c1ccc(OCCCN(CCCC)CCCC)cc1` as the compound, how does the Potency read?
**A.** inactive

**Q.** With `COc1cc2ncnc(Nc3cccc(Cl)c3)c2cc1OC` as the compound, how does the Potency read?
**A.** inactive

**Q.** Which Potency does the source give for `COC(c1ccccc1)(c1ccccc1)[C@H](Oc1nc(C)cc(C)n1)C(=O)O` here?
**A.** inactive

**Q.** How did the Potency turn out when `CC(C)(C)NC(=O)[C@H]1CC[C@H]2[C@@H]3CC[C@H]4NC(=O)C=C[C@]4(C)[C@H]3CC[C@]12C` was run?
**A.** inactive

**Q.** For `OC(Cn1cncn1)(Cn1cncn1)c1ccc(F)cc1F`, which Potency is on record?
**A.** inactive

**Q.** For `C[C@]12C=CC(=O)C=C1CC[C@@H]1[C@@H]2C(=O)C[C@@]2(C)[C@H]1CC[C@]2(O)C(=O)CO`, which Potency is on record?
**A.** inactive

**Q.** Which Potency does the source give for `C1CCC(C(CC2CCCCN2)C2CCCCC2)CC1` (centres undefined) here?
**A.** inactive

**Q.** Which Potency does the source give for `COc1cnc(NS(=O)(=O)c2ccc(N)cc2)nc1` here?
**A.** inactive

**Q.** Which Potency does the source give for `Cc1cccc(Nc2ccncc2S(=O)(=O)NC(=O)NC(C)C)c1` here?
**A.** inactive

**Q.** With `Cc1ccnc2c1NC(=O)c1cccnc1N2C1CC1` as the compound, how does the Potency read?
**A.** inactive

**Q.** For `COc1ccc2c(c1)c(CC(=O)OCC(=O)O)c(C)n2C(=O)c1ccc(Cl)cc1`, which Potency is on record?
**A.** inactive

**Q.** `CCc1cc(C(N)=S)ccn1` was tested. Which Potency did it give?
**A.** inactive

**Q.** With `O[C@@H](CNC[C@H](O)[C@H]1CCc2cc(F)ccc2O1)[C@@H]1CCc2cc(F)ccc2O1` as the compound, how does the Potency read?
**A.** inactive

These compounds were tested on Zika virus NS2B-NS3 protease (unlinked complex) (assay: Primary screen GU Rhodamine qHTS for Zika virus inhibitors: Unlinked NS2B-NS3 protease assay (AID 1347159; also: nearly all actives have a fitted effect of over 60% in size)). Conditions: Recombinant ZIKV NS2B-NS3 protease, Rhodamine110 substrate fluorescence; series mostly up to 107 µM.
Outline: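 Percent inhibition derives from the 15-min fluorescence change (ex 480, em 540 nm), normalized to no-enzyme and no-inhibitor wells. Reactions contained 25 nM NS2B-NS3 complex and 1.5 microM substrate in 10 mM Tris-HCl pH 8.0.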

**Q.** With `CC1(C)[C@H](C(=O)O)N2C(=O)C[C@H]2S1(=O)=O` as the compound, how does the Potency read?
**A.** inactive

**Q.** `CC[C@H](C)C(=O)O[C@H]1C[C@@H](C)C=C2C=C[C@H](C)[C@H](CC[C@@H]3C[C@@H](O)CC(=O)O3)[C@H]21` was tested. Which Potency did it give?
**A.** inactive

**Q.** Which Potency does the source give for `CN(C)CCc1c[nH]c2ccc(C[C@H]3COC(=O)N3)cc12` here?
**A.** inactive

**Q.** For `Cc1onc(-c2ccccc2Cl)c1C(=O)N[C@@H]1C(=O)N2[C@@H]1SC(C)(C)[C@@H]2C(=O)O`, which Potency is on record?
**A.** inactive

**Q.** How did the Potency turn out when `Cc1nnc(C(=O)NC(C)(C)c2nc(C(=O)NCc3ccc(F)cc3)c(O)c(=O)n2C)o1` was run?
**A.** inactive

**Q.** With `CCCCc1oc2ccc(NS(C)(=O)=O)cc2c1C(=O)c1ccc(OCCCN(CCCC)CCCC)cc1` as the compound, how does the Potency read?
**A.** inactive

**Q.** With `COc1cc2ncnc(Nc3cccc(Cl)c3)c2cc1OC` as the compound, how does the Potency read?
**A.** inactive

**Q.** How did the Potency turn out when `NC1(c2ccc(-c3nc4ccn5c(=O)[nH]nc5c4cc3-c3ccccc3)cc2)CCC1` was run?
**A.** inactive
